Assay outcomes from PubChem BioAssay.
Only a selection was taken, and hits are over-represented in it overall.
MARV entry inh = qHTS for inhibitors of binding or entry into cells for Marburg Virus | 300,000 tested, 1.8% active | Potency, µM (highest dose often 37.8 µM), for the others: at the highest dose activity change, negative = inhibition, actives largely listed as inhibitors | Marburg virus pseudotyped entry inhibition, cell reporter; calls by dose curve; tested in HEK293 cells; further: potency means the concentration at half of the fitted maximal effect; on the % scale 0 is the no-effect control and ±100 the full control effect
Vaccinia mCherry = qHTS for Stage-Specific Inhibitors of Vaccinia Orthopoxvirus: mCherry Reporter Primary qHTS; Vaccinia virus mCherry reporter infection, fluorescence; Potency, µM (titrated, usually from 36.5 µM), for the others: at the top dose activity change, negative = inhibition, most hits filed as inhibitors; 310,000 tested, 0.63% active; calls by dose curve; tested in A549 cells; further: potency means the concentration at half of the fitted maximal effect; on the % scale 0 is the no-effect control and ±100 the full control effect; nearly all actives have a fitted effect of over 35% in size
Shiga toxin inh = A qHTS for Small Molecule Inhibitors of Shiga Toxin | Vero cells, Shiga toxin protein synthesis inhibition reporter | inhibition, % at 38.7 µM | 290,000 tested, 9.2% active | AID 2315, 2010; in the data active means inhibition mostly above about 28%, no sharp cut-off; inactive means mostly below about 43%; further: 0% is about no effect
Lassa entry inh = qHTS for Inhibitors of binding or entry into cells for Lassa Virus | Lassa virus pseudotype entry inhibition, cell reporter | Potency, µM (top dose mostly 37.9 µM), for the others: at the top dose activity change, negative = inhibition, actives largely listed as inhibitors | 300,000 tested, 1.2% active; calls by dose curve; tested in HEK293 cells; further: potency means the concentration at half of the fitted maximal effect; on the % scale 0 is the no-effect control and ±100 the full control effect; nearly all actives have a fitted effect of over 50% in size
CHX counter = Cycloheximide Counterscreen for Small Molecule Inhibitors of Shiga Toxin; 300,000 tested, 12% active; cell reporter, cycloheximide protein synthesis inhibition counterscreen; max response, %; AID 2314, 2010; in the data active means max response mostly above about 13%, no sharp cut-off; inactive means mostly below about 14%; further: read at 38.3 µM for the half of the compounds with a filed dose; 0% is about no effect
Vaccinia Venus = qHTS for Stage-Specific Inhibitors of Vaccinia Orthopoxvirus: Venus Reporter Primary qHTS; Potency, µM (highest dose often 36.5 µM), inactives show top-dose activity change, negative = inhibition, hits mostly inhibitors; 330,000 tested, 0.46% active; Vaccinia virus Venus reporter expression, fluorescence; calls by dose curve; tested in A549 cells; further: potency means the concentration at half of the fitted maximal effect; on the % scale 0 is the no-effect control and ±100 the full control effect; nearly all actives have a fitted effect of over 30% in size
Active calls of the source: *; i = inactive; ? = inconclusive; / = no result given; + = active, no number; [ ] = remark or other dose.

SMILES	MARV entry inh	Vaccinia mCherry	Shiga toxin inh	Lassa entry inh	CHX counter	Vaccinia Venus
CC[C@H](C)[C@H]1CNC(=S)N1CC1CCN(CCCCc2ccccc2)CC1	/	-11%	/	/	/	-12%
CNC(=S)NNC(=O)c1sccc1OCc1ccc(Cl)cc1Cl	-7%	/	-1	?	-2	/
O=c1cc(-c2ccccc2)[nH]c2ccc(Cl)cc12	/	/	+	/	44*	/
CCc1cccc(NC(=O)c2sc3nc4n(c(=O)c3c2C)CCC4)c1	/	/	73*	/	28*	/
CCOC(=O)CSc1nc2ccccc2n1CC(=O)N(C(C)C)C(C)C	?	/	-12	-3%	-4	/
COc1cccc2cc(C(=O)N3CCCc4ccccc43)oc12	/	/	-22	/	-4	/
CC1(C)CC(=O)C2=C(C1)O[C@@]1(CCCCN3C(=O)c4ccccc4C3=O)Cc3ccccc3[C@H]2O1	11%[14.2 µM]	/	/	/	/	/
Cc1cc(C(C)(C)CC(C)(C)C)ccc1OCCOCC[N+](C)(C)Cc1ccccc1	/	10µM*	/	/	/	10µM*
CCOC(=O)Cc1csc(NC(=O)c2ccc(F)cc2)n1	/	/	8	/	7	/
CC1=C[S+](=O)([O-])CC1SC1=NC2C=CC=CC2=N1 (configuration not stated)	-15%	/	/	/	/	/
Cc1ccc(C(=O)N[C@H](C(=O)Nc2sccc2C(N)=O)C(C)C)cc1	-3%[46.1 µM]	0%	18	?	18*	-17%
Cc1ccc(C(=O)Nc2sc(C(=O)N(C)C)c(C)c2C#N)cc1	-1%	2%	20	6%	-1	5%
Cc1ccc(/C=N/Nc2cn[nH]c(=O)n2)o1	-10%[46.1 µM]	-9%	88*	15%[46.1 µM]	24*	-12%
CN(C)c1cccc(C(=O)OCc2cc(=O)oc3cc(O)ccc23)c1	?	-3%	49	?	16*	6%
O=C(O)c1ccccc1Nc1ccc(OC(F)F)cc1	?	-1%	43*	?	35*	9%
COc1ccc(-c2cc(C(F)(F)F)nc(S(=O)(=O)CCCC(=O)Nc3cccnc3Cl)n2)cc1OC	?	?	13	?	19*	?
CCNC(=O)C1(C)CCN(C(=O)c2ccccc2OC(F)(F)F)C1 (configuration not stated)	/	3%	/	/	/	5%
CC[C@H](C)C(N)C(=O)O (some centres not stated)	/	/	-4	/	-2	/
CCCc1cc(=O)n2[nH]c(-c3cccc(Br)c3)cc2n1	-5%	-14%	64*	?	36*	-1%
O=C(CNCCc1ccc(Cl)cc1)Nc1ccc(C(=O)N2CCCCC2)cc1	11µM*	43%	-13	?	-4	-15%
COc1ccc(NC(=O)c2cc3cc(OC)ccc3oc2=N)cc1	-36%	-13%	-12	-9%	5	-10%
O=C1NCCn2ccc(=O)cc21	/	/	-1	/	1	/
CCN(CC)c1ccc(NC(=O)C2CC3CCC2C3)cc1 (configuration not stated)	?	/	107*	10%	51*	-15%
O=C(/C=C/c1ccc(Cl)cc1)NCCc1ccccc1	?	i	22	-6%	40	-13%
Cc1ccc(S(=O)(=O)NC(=O)NC(=O)N(C)S(=O)(=O)c2ccc(C)cc2)cc1	/	/	-11	/	14	/
SMILES	MARV entry inh	Vaccinia mCherry	Shiga toxin inh	Lassa entry inh	CHX counter	Vaccinia Venus
Cc1cc(NCc2ccccn2)n2ncc(-c3ccccc3)c2n1	?	-28%	70*	?	44*	-25%
COc1ccc(C2=C(N)c3ccccc3C2=O)cc1	22%	-23%	102	0%	42*	-9%
CCOc1ccc2oc(C(=O)NC3CCN(Cc4ccccc4)CC3)c(C)c2c1	?	-13%	12	11µM*	-3	-20%
NC(=S)NCCC[C@H](N)C(=O)O	0%	i	/	-6%	/	-12%[87.9 µM]
Cc1sc(NC(=O)c2ccco2)c(CN2CCC(C)CC2)c1C	?	i	0	-25%	10	-10%
O=C(/C=C/c1cccs1)Nc1cccnc1	?	-8%	124*	12%	75*	-3%
CCOC(=O)/C(=C/c1ccc(N2CCC(c3ccccc3)=N2)cc1)C(C)=O	-30%	-24%	40	?	8	-11%
O=C(Cn1cc(S(=O)(=O)c2ccc(Cl)cc2)c(=O)c2ccccc21)Nc1ccc2c(c1)OCO2	-4%[46.1 µM]	-12%	/	8%[46.1 µM]	/	-9%
COc1ccccc1Nc1c2c(nc3ccccc13)CCC2	?	?	-6	?	-6	-27%
COc1ccc([N+](=O)[O-])cc1NC(=O)CCS(=O)(=O)c1ccc(Br)cc1	-24%[46.1 µM]	-10%	2	-1%[46.1 µM]	-2	5%
Cc1cnc(NC(=O)c2ccc(OCC3CCCO3)cc2)s1 (configuration not stated)	?	-6%	62	1.8µM*	8	-7%
CCCCCCSc1nnc(-c2cnn(-c3ccccc3)c2-n2cccc2)n1C	-22%[46.1 µM]	10µM*	-25	2%	7	10µM*
O=C(NN=C(Cc1ccccc1)Cc1ccccc1)C1CC1	-10%[46.1 µM]	i	27	-18%[46.1 µM]	21*	-7%
Cc1ccc2c(=O)cc(C(=O)Nc3c(C(=O)c4ccc(F)cc4)oc4ccccc34)oc2c1C	2%[46.1 µM]	-6%	/	13%[46.1 µM]	/	0%
COc1cccc(C(=O)COC(=O)c2ccc(NC(C)=O)cc2)c1	?	i	13	13%	16*	-7%
Cc1ccccc1C1=NC(c2ccc(F)cc2F)ON1 (configuration not stated)	24%	3%	85	25%	30*	5%
COc1c2ccoc2nc2c(OC)cccc12	7%	-7%	44*	17%	16	-2%
Cc1ccc(-c2csc(NC(=O)CN3CCOCC3)n2)cc1	?	-5%	11	?	1	-18%
COC(=O)C1=C(C)N(Cc2ccccc2)C(=S)NC1c1cccc(C(F)(F)F)c1 (configuration not stated)	-35%[14.2 µM]	/	/	/	/	/
CCOC(=O)C1CCN(C(=O)c2cc3cc(Cl)ccc3[nH]2)CC1	0%[46.1 µM]	-16%	49*	-6%	23*	4%
Nc1c(C(=O)O)ccc2c1C(=O)c1ccccc1C2=O	-1%[46.1 µM]	3%	22	6%[46.1 µM]	1	226%
Cc1nc(OCC(C)C)c2sc3nc4c(cc3c2n1)COC(C)(C)C4	0%[46.1 µM]	i	60*	-7%[46.1 µM]	20*	-16%
